Results reported in PubChem BioAssay (NCATS).
Results filed as inconclusive are left out. Activity calls are given as the source filed them. Calls follow the shape of the dose curve; as a rule, active = well fitted curve in the direction sought with a large enough effect; inconclusive = small, poorly fitted or top-dose-only effect, or another doubt; inactive = no such curve, though single readings can be large or run the other way. Where a SMILES comes first, the peptide text is derived from it. Bridges are numbered along the chain shown (N, C = ends). [ ]: non-standard residue; d: D form. The star is where a group is joined. Dab(CH2SO3H) = N[C@@H](CCNCS(=O)(=O)O)C(=O)O; X3 = CC[C@@H](C)CCCCC(=O)*; Dab = NCC[C@H](N)C(=O)O

assay: qHTS Assay for Identifying Gametocytocidal Compounds (AID 743244);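 as to max response: actives lower the fluorescent signal which means gametocytes are killed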; conditions: P. falciparum 3D7 stage III-V gametocytes, alamarBlue, 72 h; max response: active compounds read low
How it was run: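 P. falciparum 3D7 stage III–V gametocytes (20,000 cells/well) were exposed to compounds for 72 h at 37 °C, 5% CO2. AlamarBlue was then added for 24 h; decreased resorufin fluorescence (Ex 525/Em 598 nm) indicated loss of viability.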
% is scaled to controls: 0 for no effect and ±100 for the full control effect; potency is read from the fitted curve at half-maximal effect.

Row | Structure (SMILES) | max response | Potency
1 | N[C@H](C(=O)O)[C@@H]1CC(Cl)=NO1 | 8.42% (inactive) | –
2 | CC[C@@H](C)CCCCC(=O)N[C@@H](CCNCS(=O)(=O)O)C(=O)N[C@H](C(=O)N[C@@H](CCNCS(=O)(=O)O)C(=O)N[C@H]1CCNC(=O)[C@H]([C@@H](C)O)NC(=O)[C@H](CCNCS(=O)(=O)O)NC(=O)[C@H](CCNCS(=O)(=O)O)NC(=O)[C@H](CC(C)C)NC(=O)[C@@H](CC(C)C)NC(=O)[C@H](CCNCS(=O)(=O)O)NC1=O)[C@@H](C)O (X3-[Dab(CH2SO3H)]T[Dab(CH2SO3H)][Dab][Dab(CH2SO3H)][dL]L[Dab(CH2SO3H)][Dab(CH2SO3H)]T; lactam 4-C) | 5.78% (inactive) | –
3 | Cc1onc(-c2ccccc2)c1C(=O)N[C@@H]1C(=O)N2[C@@H]1SC(C)(C)[C@@H]2C(=O)O | -0.392% (inactive) | –
4 | COc1ccc(CCNC[C@H](O)c2ccc(O)cc2)cc1OC | 3.09% (inactive) | –
5 | C=C1CC[C@@H]2[C@](C)(CO)[C@H](O)CC[C@@]2(C)[C@@H]1C/C=C1/C(=O)OC[C@H]1O | – | 20 µM (active)
6 | CC1(C)S[C@@H]2[C@H](NC(=O)Cc3ccccc3)C(=O)N2[C@H]1C(=O)O | 14.5% (inactive) | –
7 | CC1(C)S[C@@H]2[C@H](NC(=O)[C@@H](NC(=O)N3CCNC3=O)c3ccccc3)C(=O)N2[C@H]1C(=O)O | 5.13% (inactive) | –
8 | CC1=C(/C=C/C(C)=C/C=C/C(C)=C/C=C/C=C(C)/C=C/C=C(C)/C=C/C2=C(C)C(=O)CCC2(C)C)C(C)(C)CCC1=O | 6.31% (inactive) | –
9 | CO[C@@H]1[C@@H](O[C@@H]2O[C@H](C)[C@@H](O[C@H]3C[C@@](C)(O)[C@@H](OC(=O)CC(C)C)[C@H](C)O3)[C@H](N(C)C)[C@H]2O)[C@@H](CC=O)C[C@@H](C)C(=O)/C=C/C2OC2C[C@@H](C)OC(=O)C[C@H]1OC(C)=O (stereo partly specified) | – | 10 µM (active)
10 | O=C(O)c1cc(O)c2c(c1)[O][Bi][O]2 | 17.6% (inactive) | –
11 | C[C@]12C=CC(=O)C=C1CC[C@@H]1[C@@H]2[C@@H](O)C[C@@]2(C)[C@H]1CC[C@]2(O)C(=O)COC(=O)CCC(=O)O | -8.44% (inactive) | –
